Where “and” joins values, the source holds several entries; their conditions need not be identical. Identical values can stand only once. The campaign covered roughly 360,000 compounds. About 3,900 (1.1%) were called active. The full list was thinned out, with actives kept by preference. A number with no mark means an inactive call.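 Rule for the calls: active = mean replicate inhibition score of at least 50 and every replicate individually at or above 50; inconclusive = only one of the two criteria met; inactive = mean below 50 and not all replicates reaching 50.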
Assay: blockers of JRFL envelope-mediated fusion – HeLa-JRFL effector, CEM21 target cells, luciferase, primary screen (AID 651610);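 note: 0% = plate neutral controls and 100% = maraviroc near 300 nM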
Conditions: HeLa-JRFL Env/CEM21 cell fusion, active compounds read high

O=C(Nc1ccc(F)cc1)N[C@H]1C=C[C@@H](CC(=O)N2CCOCC2)O[C@H]1CO
inhibition (at 16.7 µM unless noted): -5.7%

Cc1noc(C)c1S(=O)(=O)N(C)C[C@H]1OCCCC[C@H](C)Oc2ccc(NC(=O)c3ccccc3)cc2C(=O)N([C@@H](C)CO)C[C@H]1C
inhibition (at 16.7 µM unless noted): -37.3%

C[C@@H]1CN([C@@H](C)CO)S(=O)(=O)c2ccc(C#Cc3ccncc3)cc2O[C@@H]1CN(C)S(=O)(=O)c1ccccc1
inhibition (at 16.7 µM unless noted): 19.4%

C[C@H]1CN([C@@H](C)CO)S(=O)(=O)c2ccc(-c3cccc(F)c3)cc2O[C@@H]1CN(C)C
inhibition (at 12.3 µM): 0.788% | inhibition (at 16.7 µM): -8.73% and -21.2%

C[C@@H]1CN([C@@H](C)CO)S(=O)(=O)c2ccc(-c3cccc(F)c3)cc2O[C@@H]1CN(C)S(=O)(=O)c1ccccc1
inhibition (at 16.7 µM unless noted): 92.8% (active)

Cc1ccc(-c2ccc3c(c2)O[C@H](CN(C)C(=O)Nc2ccc(C(F)(F)F)cc2)[C@@H](C)CN([C@H](C)CO)S3(=O)=O)cc1
inhibition (at 16.7 µM unless noted): 57.4% (active)

C[C@@H]1CN([C@@H](C)CO)S(=O)(=O)c2ccc(Br)cc2O[C@H]1CN(C)S(=O)(=O)c1ccccc1
inhibition (at 16.7 µM unless noted): 18.6%

C[C@@H]1CN([C@H](C)CO)S(=O)(=O)c2ccc(-c3ccncc3)cc2O[C@@H]1CN(C)C(=O)Nc1ccc(C(F)(F)F)cc1
inhibition (at 16.7 µM unless noted): 27.4%

C[C@H](CO)N1C[C@H](C)[C@H](CN(C)S(=O)(=O)c2ccccc2)Oc2cc(Br)ccc2S1(=O)=O
inhibition (at 16.7 µM unless noted): 78% (active)

Cc1ccc(-c2ccc3c(c2)O[C@H](CN(C)C(=O)Nc2ccccc2)[C@@H](C)CN([C@@H](C)CO)S3(=O)=O)cc1
inhibition (at 16.7 µM unless noted): -12.9%

C[C@@H]1CN([C@H](C)CO)S(=O)(=O)c2ccc(-c3cccc(F)c3)cc2O[C@H]1CN(C)S(=O)(=O)c1ccc(F)cc1
inhibition (at 16.7 µM unless noted): 30%

CC(=O)N(C)C[C@H]1Oc2cc(C#Cc3ccccc3F)ccc2S(=O)(=O)N([C@@H](C)CO)C[C@H]1C
inhibition (at 16.7 µM unless noted): 17.7%

COc1cccc(NC(=O)N(C)C[C@H]2OCc3ccccc3-c3ccccc3C(=O)N([C@H](C)CO)C[C@@H]2C)c1
inhibition (at 16.7 µM unless noted): 17.7%

C[C@@H]1CN([C@H](C)CO)C(=O)Cc2cc(NC(=O)NC3CCCCC3)ccc2O[C@H]1CN(C)Cc1ccc(Cl)c(Cl)c1
inhibition (at 16.7 µM unless noted): -10.2%

CC(C)CC#Cc1ccc2c(c1)O[C@@H](CN(C)C(=O)Nc1ccccc1F)[C@@H](C)CN([C@@H](C)CO)S2(=O)=O
inhibition (at 16.7 µM unless noted): 9.38%

Cc1cc2nnc(SCC(=O)N3CCN(c4ccccc4)CC3)n2c(N)n1
inhibition (at 16.7 µM unless noted): -38.7% [at 12.3 µM]

COc1ccc(CCN2C(=O)c3[nH]nc(-c4ccccc4O)c3C2c2ccc(C)cc2)cc1OC (configuration not stated)
inhibition (at 16.7 µM unless noted): 101% [at 12.3 µM] (active)

C[C@H]1CCCCO[C@@H](CN(C)C(=O)Nc2ccccc2)[C@@H](C)CN([C@@H](C)CO)C(=O)c2cc(NC(=O)Nc3ccc(F)cc3)ccc2O1
inhibition (at 16.7 µM unless noted): -14%

CCN1C[C@@H]2[C@@H]3C(=O)N(Cc4ccccc4)C(=O)[C@@H]3[C@](Cc3ccccc3)(C(=O)OC)N2C1=NC1CCCCC1
inhibition (at 16.7 µM unless noted): 16.7% [at 12.3 µM]

CNS(=O)(=O)c1cccc(C(=O)NC2CCCc3ccccc32)c1 (configuration not stated)
inhibition (at 16.7 µM unless noted): 15.1% [at 12.3 µM]

C[C@H](NC(=O)c1nc[nH]c1C(=O)NCC(=O)OC(C)(C)C)C(=O)OCc1ccccc1
inhibition (at 16.7 µM unless noted): -4.51% [at 12.3 µM]

O=c1[nH]c2cccnc2n(CCNc2ncc(C(F)(F)F)cc2Cl)c1=O
inhibition (at 16.7 µM unless noted): -11.9% [at 12.3 µM]

C[C@@H]1CN([C@@H](C)CO)C(=O)Cc2cc(NC(=O)C3CCCCC3)ccc2O[C@@H]1CN(C)CC1CCCCC1
inhibition (at 16.7 µM unless noted): -8.61%

COc1ccccc1S(=O)(=O)N[C@@H]1CC[C@@H](CCNC(=O)C2CCCCC2)O[C@@H]1CO
inhibition (at 16.7 µM unless noted): -6.59%

O=C(C[C@@H]1CC[C@@H]2[C@H](COC[C@H](O)CN2C(=O)c2cccnc2)O1)NC1Cc2ccccc2C1
inhibition (at 16.7 µM unless noted): -0.583%

O=C(CN1CCOCC1)N[C@H]1CC[C@@H](CCNS(=O)(=O)c2ccccc2F)O[C@H]1CO
inhibition (at 16.7 µM unless noted): 21.8%

COc1ccc(CCN2C(=O)C(C)=C(C)C2=O)cc1OC
inhibition (at 16.7 µM unless noted): -2.55% [at 12.3 µM]

CC1(C)Cc2c(sc3nc(SCC(=O)NCc4ccccc4)n(-c4ccccc4)c(=O)c23)CS1
inhibition (at 16.7 µM unless noted): 138% [at 12.3 µM] (active)

C[C@@H]1Cn2cnc(C(=O)Nc3ccc(CNC(=O)OC(C)(C)C)cc3)c2C(=O)N1
inhibition (at 16.7 µM unless noted): 58.6% [at 12.3 µM] (active)

Cc1cccc(C)c1-n1nnnc1C(CCc1ccccc1)N1CCN(C/C=C/c2ccccc2)CC1 (configuration not stated)
inhibition (at 16.7 µM unless noted): -59.3% [at 12.3 µM]

C[C@@H]1CN([C@@H](C)CO)C(=O)c2cc(NS(=O)(=O)c3cccs3)ccc2O[C@H]1CN(C)CC1CCCCC1
inhibition (at 16.7 µM unless noted): -17.2%

COc1cccc(/C=C2\SC(=S)N(CCCC(=O)N3CCOCC3)C2=O)c1
inhibition (at 16.7 µM unless noted): 2.26% [at 12.3 µM]

Cc1sc2nc(SCCO)n(-c3ccccc3)c(=O)c2c1C
inhibition (at 16.7 µM unless noted): 14.7% [at 12.3 µM]

CCCN(C)C[C@H]1OCCCC[C@@H](C)Oc2ccc(NC(=O)Nc3ccc(F)cc3)cc2C(=O)N([C@@H](C)CO)C[C@H]1C
inhibition (at 16.7 µM unless noted): -12.4%

CCCN1C(=O)c2[nH]nc(-c3ccccc3)c2C1c1ccccc1 (configuration not stated)
inhibition (at 16.7 µM unless noted): -22.9% [at 12.3 µM]

CN(C)C=NC(=O)c1cccn1-c1ncc(C(F)(F)F)cc1Cl
inhibition (at 16.7 µM unless noted): 8.04% [at 12.3 µM]

CO[C@@H]1CN(C)C(=O)c2ccc(NC(=O)c3cccc(Oc4ccccc4)c3)cc2OC[C@H](C)NC[C@@H]1C
inhibition (at 16.7 µM unless noted): 12.8%

Cn1c(CNC(=O)c2ccco2)nnc1SCC(=O)N1CCN(c2ccccc2)CC1
inhibition (at 16.7 µM unless noted): -10.4% [at 12.3 µM]

Cc1noc(C)c1NC(=O)N(C)C[C@H]1OCCCC[C@@H](C)Oc2ccc(NS(=O)(=O)c3ccc(Cl)cc3)cc2C(=O)N([C@@H](C)CO)C[C@H]1C
inhibition (at 16.7 µM unless noted): -65.1%

CCC(=O)N(C)C(c1ccccc1Cl)c1nnnn1-c1c(C)cccc1C (configuration not stated)
inhibition (at 16.7 µM unless noted): 68.5% [at 12.3 µM] (active)

Cc1cccc(NC(=O)c2nc[nH]c2C(=O)NCC(=O)OCc2ccccc2)c1
inhibition (at 16.7 µM unless noted): 55.2% [at 12.3 µM] (active)

C/C=C/c1cnc2c(c1)C(=O)N([C@@H](C)CO)C[C@H](C)[C@@H](CN(C)C(=O)C1CC1)O2
inhibition (at 16.7 µM unless noted): 10.3%

C=CCOc1ccc(/C=C2\SC(=S)N(CCC(=O)O)C2=O)cc1
inhibition (at 16.7 µM unless noted): 60.7% [at 12.3 µM] (active)

CSCCC(NS(=O)(=O)c1ccc2c(c1)oc(=O)n2C)C(=O)NC1CCCc2ccccc21 (configuration not stated)
inhibition (at 16.7 µM unless noted): 87% [at 12.3 µM] (active)

O=C(CCN1CCCCC1)N[C@@H]1C=C[C@@H](CC(=O)N2CCC(Cc3ccccc3)CC2)O[C@H]1CO
inhibition (at 16.7 µM unless noted): 3.09%

C[C@@H]1CCCCO[C@@H](CN(C)C(=O)C2CCCCC2)[C@H](C)CN([C@H](C)CO)C(=O)c2cc(NC(=O)Cc3ccccc3)ccc2O1
inhibition (at 16.7 µM unless noted): -36.4%

COc1ccc(C(C)(C)C)cc1NC(=O)CN(C)C1=NS(=O)(=O)c2ccccc21
inhibition (at 16.7 µM unless noted): 64.3% [at 12.3 µM] (active)

C=CCOCCN(C)C1=NS(=O)(=O)c2ccccc21
inhibition (at 16.7 µM unless noted): 1.56% [at 12.3 µM]

COc1cccc(/C=N/Nc2ncc(C(F)(F)F)cc2Cl)c1O
inhibition (at 16.7 µM unless noted): 74.7% [at 12.3 µM] (active)

COc1ccc(CN(C)C[C@H]2Oc3c(NC(=O)Nc4ccccc4)cccc3C(=O)N([C@@H](C)CO)C[C@@H]2C)cc1
inhibition (at 16.7 µM unless noted): 6.99%

CCNC(=O)N(CC)C[C@H]1N[C@@](CC)(C(=O)OC)[C@H]2C(=O)N(Cc3ccccc3)C(=O)[C@@H]12
inhibition (at 16.7 µM unless noted): -2.99% [at 12.3 µM]

CC(C)NC(=O)N(C)C[C@@H]1Oc2ccc(NC(=O)Cn3cnnn3)cc2CC(=O)N([C@H](C)CO)C[C@H]1C
inhibition (at 16.7 µM unless noted): 13.5%

Cc1ccc(NC(=O)c2nc[nH]c2C(=O)N[C@@H](CCCCNC(=O)OC(C)(C)C)C(=O)OC(C)(C)C)cc1
inhibition (at 16.7 µM unless noted): 32.1% [at 12.3 µM]

C[C@@H]1CCCCO[C@H](CN(C)Cc2ccc(C(F)(F)F)cc2)[C@H](C)CN([C@@H](C)CO)C(=O)c2cc(N(C)C)ccc2O1
inhibition (at 16.7 µM unless noted): 6.26%

CC[C@]1(C(=O)OC)[C@H]2C(=O)N(Cc3ccccc3)C(=O)[C@H]2[C@H]2CN=C(SCc3ccc(C#N)cc3)N21
inhibition (at 16.7 µM unless noted): 87.6% [at 12.3 µM] (active)

CCN(C[C@H]1N[C@@](Cc2ccccc2)(C(=O)OC)[C@H]2C(=O)N(Cc3ccccc3)C(=O)[C@@H]12)C(=O)c1ccc(C)cc1
inhibition (at 16.7 µM unless noted): -47.2% [at 12.3 µM]

CC[C@]1(C(=O)OC)[C@H]2C(=O)N(C)C(=O)[C@H]2[C@H]2CN(C)C(=NCc3ccccc3)N21
inhibition (at 16.7 µM unless noted): -17.3% [at 12.3 µM]

COc1ccc(/C=N/N(C)C2=NS(=O)(=O)c3ccccc32)cc1OC
inhibition (at 16.7 µM unless noted): 1.34% [at 12.3 µM]

CCN1C[C@@H]2[C@@H]3C(=O)N(Cc4ccccc4)C(=O)[C@@H]3[C@](C)(C1=O)N2C(=O)c1ccc(C(C)(C)C)cc1
inhibition (at 16.7 µM unless noted): -9.05% [at 12.3 µM]

CCOC(=O)N1CCN(C(c2ccnc3ccccc23)c2nnnn2-c2c(C)cccc2C)CC1 (configuration not stated)
inhibition (at 16.7 µM unless noted): 14.5% [at 12.3 µM]

COc1ccc(/C=C2\SC(=S)N(CCC(=O)N3CCOCC3)C2=O)cc1OC
inhibition (at 16.7 µM unless noted): 6.28% [at 12.3 µM]

CC[C@]1(C(=O)OC)[C@H]2C(=O)N(Cc3ccccc3)C(=O)[C@H]2[C@H]2CN=C(SCc3ccccc3)N21
inhibition (at 16.7 µM unless noted): 93.6% [at 12.3 µM] (active)

CN1CCn2cnc(C(=O)NCC(=O)OC(C)(C)C)c2C1=O
inhibition (at 16.7 µM unless noted): 2.91% [at 12.3 µM]

COC(=O)[C@@]1(C)[C@H]2C(=O)N(Cc3ccccc3)C(=O)[C@H]2[C@H]2CN=C(SCC3CC3)N21
inhibition (at 16.7 µM unless noted): 84% [at 12.3 µM] (active)

COCCNC(=O)CSc1nc2sccc2c(=O)n1-c1ccccc1
inhibition (at 16.7 µM unless noted): -8.5% [at 12.3 µM]

CSCCC(NS(=O)(=O)c1ccc2c(c1)oc(=O)n2C)C(=O)NCc1ccccc1 (configuration not stated)
inhibition (at 16.7 µM unless noted): -4.2% [at 12.3 µM]

Cn1c(Cc2cccc3ccccc23)nnc1SCC(=O)N1CCN(c2cccc(Cl)c2)CC1
inhibition (at 16.7 µM unless noted): 94.5% [at 12.3 µM] (active)

COc1ccccc1-c1cnc2c(c1)C(=O)N([C@@H](C)CO)C[C@H](C)[C@@H](CN(C)C(C)=O)O2
inhibition (at 16.7 µM unless noted): 0.851%

CC(C)(C)OC(=O)CNC(=O)c1[nH]cnc1C(=O)N[C@@H](Cc1ccccc1)C(=O)OCc1ccccc1
inhibition (at 16.7 µM unless noted): 6.73% [at 12.3 µM]

COc1ccc(S(=O)(=O)Nc2ccc3c(c2)C(=O)N([C@H](C)CO)C[C@@H](C)[C@@H](CN(C)CC2CCCCC2)OCCCC[C@@H](C)O3)cc1
inhibition (at 16.7 µM unless noted): -26.3%

COC(=O)[C@]1(Cc2ccccc2)N[C@H](CN(C)S(=O)(=O)c2ccc(F)cc2)[C@@H]2C(=O)N(Cc3ccccc3)C(=O)[C@@H]21
inhibition (at 16.7 µM unless noted): 31.6% [at 12.3 µM]

Source: PubChem BioAssay AID651610 (Broad Institute, 2012)
